Among all 68,000 compounds or so, about 2,700 (4%) showed an effect of 50% or more. The entries come from a sample that favours strong results as a whole.
system: Plasmodium berghei; test: Screen against P. berghei liver stage (PbLuc), transformed with Luciferase, at 2uM; format: functional, HepG2; conditions: tested at 2 uM

Row | Structure (SMILES) | INHIBITION
1 | Oc1coc2cc(OC[C@@H]3CCCN4CCCC[C@H]34)ccc12 | -61.71%
2 | Cc1nc(NCCc2noc(C3CCCO3)n2)c2sccc2n1 (centres undefined) | 49.63%
3 | COC(=O)c1cccn1C1CCN(C(=O)c2c(C)noc2C)CC1 | 39.92%
4 | O=C(NCC1(c2ccc(F)cc2)CCCC1)N1CCOC(CO)C1 (centres undefined) | 12.41%
5 | Cc1c(C(=O)N(C)CC(F)(F)F)nnn1-c1ccccc1Cl | -20.76%
6 | O=C1CCc2cc(NC(=O)C3CCCN3c3nccs3)ccc2N1 (centres undefined) | -73.41%
7 | CC(C)C(=O)NCCCn1ncc2c(Cl)cccc21 | -7.01%
8 | COCc1ccccc1NC(=O)c1ccoc1 | -38.36%
9 | CCN(C)C(=O)c1cccc(S(=O)(=O)NCCc2nc(C)cc(=O)[nH]2)c1 | 7.83%
10 | O=C(Nc1cccnc1)c1nn(C2CCS(=O)(=O)C2)c2c1CCCC2 (centres undefined) | -0.14%
11 | CC(NC(=O)NCCN1CCCC1)c1nncn1C (centres undefined) | 21.83%
12 | Cc1nc(N(C)Cc2cccc(O)c2)nc2cc(S(C)(=O)=O)ccc12 | 33.4%
13 | O=C(N[C@H]1CN2CCC1CC2)c1cc(Cn2cnc3ccccc32)[nH]n1 | 48.93%
14 | CN(C)c1nc(N)nc(CN2CCCC2c2cccs2)n1 (centres undefined) | -43.18%
15 | CN(C)C(=O)[C@@H]1C[C@@H]2CCN(Cc3nccs3)C[C@@H]2O1 | -31.39%
16 | COCCN1CCC2(CC1)CN(C(=O)c1ccccc1)CCO2 | 58.4%
17 | CC(=O)NCCNC(=O)N(C)Cc1ccc2c(c1)OCCO2 | -43.47%
18 | CCCn1nc2c(cc1=O)CN(CCN1CCCC1=O)CC2 | -33.39%
19 | NC(=O)c1cn[nH]c1C1CCCN1C(=O)c1cnccn1 (centres undefined) | 39.5%
20 | Cc1oc(-c2nc(C#N)c(N(C)C)o2)cc1S(=O)(=O)N1CCCC1 | -20.66%
21 | O=C(O)c1ccc(S(=O)(=O)Nc2c(F)cccc2-n2cccn2)cc1 | -21.15%
22 | COC(=O)[C@@H]1CN(C(=O)Nc2ccccc2)CCN1C(C)=O | -21.22%

Row | Structure (SMILES) | INHIBITION
23 | Cc1ncsc1CCN(C)C(=O)CN1CCCCC1=O | 17.2%
24 | COc1cc(-c2n[nH]c(CC#N)n2)cc(OC)c1OC | 16.72%
25 | CCO[C@@H]1CC[C@H]2[C@H]1OCCN2C(=O)CC1=CCCCC1 | -32.82%
26 | Cc1cnn(CC2CN(Cc3cccnc3)CCO2)c1 (centres undefined) | 41.76%
27 | CN1CCN(CC[C@@H]2CC[C@H](O)[C@@H](C(=O)Nc3ccccc3)O2)CC1 | 29.85%
28 | Cn1nnc2cc(C(=O)NS(=O)(=O)c3ccc(F)cc3)ccc21 | 28.72%
29 | Cc1nn(C)c2nc(N3CCCCC3c3ccc(F)cc3)sc12 (centres undefined) | 8.3%
30 | Cc1nn(C)c2c(N3CCN(C(=O)C(C)C)CC3)ncnc12 | 31.57%
31 | CCC(=O)N1CCCC(C(=O)c2cnn(-c3ccc(F)cc3)c2N)C1 (centres undefined) | -4.78%
32 | CC1(C)CC1(C(=O)N1CC(c2cccnc2)C1)c1ccccc1F (centres undefined) | 14.82%
33 | CN1CCCC(c2nc3c([nH]2)CC(C)(C)CNC3=O)C1 (centres undefined) | -3.25%
34 | Cc1c(C(=O)N2CC(O)C2)nnn1-c1cccc2cnccc12 | 50.31%
35 | CCc1nccn1C1CCCN(C(=O)c2ccc3c(c2)nnn3C)C1 (centres undefined) | 58.05%
36 | CC(C)(C)n1cc(C(=O)O)c(-c2ccc(F)cc2F)n1 | 52.98%
37 | CCc1c(C)nc2cc(-c3nccn3C)nn2c1N1CCCC(CO)C1 (centres undefined) | -40.66%
38 | CC(C)c1nc(O)c2nnn(C[C@H]3CCCN(Cc4cccs4)C3)c2n1 | 4.91%
39 | Cc1nn(C)c(C)c1C(=O)N1CCN(C(=O)CCC2CCCCC2)CC1 | 21.97%
40 | C=C(C)COc1cccc(CN(C)C(C)c2nccs2)c1 (centres undefined) | -10.78%
41 | CCOc1ccccc1Nc1nc2c(C)nn(C)c2c(=O)n1C | -51.9%
42 | CC(=O)Nc1cccc(CN2CCCC2C(=O)Nc2nccs2)c1 (centres undefined) | -4.48%
43 | Cc1ccccc1-n1nc(C)c(CN(C)C(C)Cc2ccccn2)c1C (centres undefined) | -74.1%
44 | C[C@@H]1CN(Cc2nc(C(N)=O)no2)CC[C@@]1(O)C1CC1 | 59.1%

Row | Structure (SMILES) | INHIBITION
45 | CCS(=O)(=O)N1CCC2(CN(Cc3ccc(C)o3)C2)C1 | 54.23%
46 | O=C(NCCc1noc(C2CCCO2)n1)c1cn2ccsc2n1 (centres undefined) | 40.88%
47 | Cc1csc(N2CCCN(C(=O)c3c(C)noc3C)CC2)n1 | 24.65%
48 | c1ccc(C(OCCNC2CCc3ncnn3C2)c2ccccc2)cc1 (centres undefined) | 64.71%
49 | O=C(c1cncc(NCC2COc3ccccc3C2)n1)N1CCCC1 (centres undefined) | 50.3%
50 | CCCc1noc(CCC(=O)N2CCCC2c2ccc(OC)cc2)n1 (centres undefined) | 30.29%
51 | O=C(Nc1ccccc1F)N1CCN(Cc2noc(C3CC3)n2)CC1 | 11.1%
52 | CO[C@@H]1CCC[C@@H](N(C)C(=O)c2cc(F)ccc2F)[C@H]1O | 53.16%
53 | c1cnn(Cc2ccc(CN3CCC4(CCCNC4)C3)cc2)c1 (centres undefined) | 0.49%
54 | COc1ccccc1OCC(=O)N1C[C@@H]2CN(C)CCO[C@@H]2C1 | 32.04%
55 | CCCN1CCC(CC(=O)N2CCC(C(O)c3nccn3C)CC2)CC1 (centres undefined) | 51.19%
56 | CSCC[C@H](N)c1nnc(SCc2cc(C)ccc2C)o1 | 17.15%
57 | O=C(O)[C@H]1OCC(=O)N(Cc2cccc(F)c2)[C@@H]1c1ccc(Cl)cc1 | -4.48%
58 | Cc1ccc2c(c1)CN(C(=O)C1CCCCC1)C(CN(C)C)CO2 (centres undefined) | 38.1%
59 | CCS(=O)(=O)c1ccc(N2CCC(NC(=O)NC(C)CO)CC2)cc1 (centres undefined) | 7.85%
60 | COCC(=O)Nc1nn(Cc2ccc(F)cc2)cc1Cl | -20.28%
61 | O=C(c1ccsc1)N1CCC(Nc2cccnn2)CC1 | 2.8%
62 | CCc1n[nH]c(C2CN(C(=O)c3cscn3)CCO2)n1 (centres undefined) | -34.61%
63 | NCc1cnc(Nc2ccccc2)nc1 | 16.87%
64 | Cc1cnccc1N1CCCN(C(=O)CCCc2cn[nH]c2)CC1 | 9.17%
65 | CCS(=O)(=O)c1ncc(CN(C)Cc2ccccc2OC)n1CCOC | 60.74%
66 | CC(C)(C#N)CCCS(=O)(=O)c1nccn1-c1cccc(F)c1 | 19.33%

Row | Structure (SMILES) | INHIBITION
67 | O=C(c1ccc2[nH]nnc2c1)N1CCC(Nc2cccnn2)CC1 | -23.42%
68 | CCNC(=O)C1(Cc2cc(-c3ccc(C)cc3)no2)CCCN(C)C1 (centres undefined) | -40.35%
69 | O=C(N1CCCC1)N1CCN(CC2CC2)c2ncccc2C1 | -3.08%
70 | O=C(NC1CCCCNC1=O)c1cc2ccccc2[nH]c1=O (centres undefined) | -0.79%
71 | O=C(c1cccc(Oc2ccccc2)c1)N1CCCC(O)(CO)CC1 (centres undefined) | 53.66%
72 | O=C(Nc1ccc(N2CCOCC2)nc1)N1CCc2sccc2C1 | 57.59%
73 | C/C(=C\c1ccccc1)CN1CCCC(c2nnc3n2CCNCC3)C1 (centres undefined) | 36.51%
74 | CCOC[C@H]1CC[C@H]2[C@H](CCN2C(=O)c2ccncc2F)O1 | 0.82%
75 | COc1cccc(-c2cc(NCCO)nc3[nH]ccc23)n1 | 0.51%
76 | CN(Cc1nc(CC2CC2)no1)CC1Cc2ccccc2O1 (centres undefined) | 44.37%
77 | O=C(CN1C=Nc2ccccc2S1(=O)=O)NCC1CC1 | 66.2%
78 | Fc1cnc(N2CCCC3(CCN(Cc4cccs4)C3)C2)nc1 (centres undefined) | 31.25%
79 | Cc1ccc(C(CNCc2cccn2C)N2CCOCC2)s1 (centres undefined) | -24.42%
80 | Cc1cc(C(=O)N2CCOC[C@H](Oc3cccnc3)C2)c(C(F)(F)F)o1 | 19.42%
81 | Cn1cc(CN2CCCC23CCN(C(=O)c2cccn2C)CC3)cn1 | 1.42%
82 | CC(C)NC(=O)c1nnn(-c2ccc(F)cc2)c1C1CC1 | 3.89%
83 | COc1ccc(CC(=O)N2Cc3nccn3CC(CN(C)C)C2)cc1 (centres undefined) | 35.26%
84 | Cc1cc(C(=O)NCc2cccnc2OC(C)C)no1 | 51.19%
85 | Cc1cccc(C2(O)CCN(Cc3ccccc3N3CCCC3)CC2)c1 | 4.06%
86 | Cc1ccc(CN2CC[C@H](c3nc4cccc(C(N)=O)c4[nH]3)C2)cc1 | 23.26%
87 | COCCN1C[C@@H]2CC[C@H]1CN(Cc1ccc3ccccc3n1)C2 | 50.32%
88 | Cn1cc(CN2CC[C@H]3O[C@H](C(=O)NC4CC4)CC[C@H]32)c2ccccc21 | -18.7%

Row | Structure (SMILES) | INHIBITION
89 | CCN(CC1CCOCC1)C(=O)C1CC(=O)N(Cc2cccnc2)C1 (centres undefined) | 10.83%
90 | Cc1cccc(NC(=O)CCC(=O)NCC(=O)c2ccccc2F)c1 | 22.31%
91 | O=C(Nc1cccc(CNCc2ccsc2)c1)C1CC1 | 30.92%
92 | Cc1nc(-c2ccccc2)sc1CNC1CCc2ncnn2C1 (centres undefined) | -21.39%
93 | CC(NCc1ccncc1)c1cc(F)ccc1N1CCN(C)CC1 (centres undefined) | 24.88%
94 | CCOc1ccc(S(=O)(=O)N(CCOC)Cc2ccncc2)cc1F | 60.35%
95 | c1ccc(Cn2cc(CNCC3CCCN3c3cccnn3)cn2)cc1 (centres undefined) | 62.46%
96 | CS(=O)(=O)c1ccccc1N[C@@H]1c2ccccc2C[C@@H]1O | 54.29%
97 | CC(C(=O)N1CCOCC1)n1cc(Br)cn1 (centres undefined) | 15.05%
98 | CCc1nsc(N2CCN(C(=O)COc3ccccc3)CC2)n1 | 61.82%
99 | CCCNC(=O)C1CCN(CC2(O)CCC(C)CC2)CC1 (centres undefined) | 50.03%
100 | Cn1cc(CN2C[C@H](N3CCOCC3)[C@@H]3OCCC[C@@H]32)cn1 | -3.36%
101 | CCC1(c2ccc(NS(=O)(=O)c3cccs3)cc2)CCC(=O)NC1=O (centres undefined) | -13.33%
102 | COc1ccc(CNC(=O)N2CCN(C)[C@@H]3CS(=O)(=O)C[C@@H]32)cc1 | -47.18%
103 | Cc1ccc(C(=O)N2CCn3cc(CN(C)Cc4ccco4)nc3C2)o1 | -40.76%
104 | Cc1cc(C)n(C2CN(CC(O)COc3ccc(F)cc3)C2)n1 (centres undefined) | 12.31%
105 | CCC(=O)NCC(=O)NCC(C)(C)c1cccc(Br)c1 | 15.2%
106 | Cc1nc(C)c(S(=O)(=O)NC(=O)c2sccc2C)s1 | 24.23%
107 | COc1cccc(OCC2CCCN(C(=O)CCn3ccnc3)C2)c1 (centres undefined) | 50.59%
108 | CC(C)C1CN(C(=O)c2ccc3nccnc3c2)CCS1 (centres undefined) | 43.29%
109 | CCOCCN1CCN(CC(=O)N2CCC2)CC1CC (centres undefined) | 53.98%

Source: ChEMBL document CHEMBL4513216, “Probing the Open Global Health Chemical Diversity Library for Multistage-Active Starting Points for Next-Generation Antimalarials” (ACS Infect Dis, 2020)
